Most compounds without a hit are left out; they make up all but 10% or so of the library.
GLA inh pH 4.5 – alpha-galactosidase A (human) inhibition, pH 4.5; P06280; purified enzyme, 4-MU-alpha-Gal fluorescence, pH 4.5; activity change, negative = inhibition, % at 105 µM; 230,000 tested, under 10 active; AID 1467;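 further: 0% = full activity with enzyme and -100% = basal without enzyme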
Target sequence (P06280 whole entry, looked up): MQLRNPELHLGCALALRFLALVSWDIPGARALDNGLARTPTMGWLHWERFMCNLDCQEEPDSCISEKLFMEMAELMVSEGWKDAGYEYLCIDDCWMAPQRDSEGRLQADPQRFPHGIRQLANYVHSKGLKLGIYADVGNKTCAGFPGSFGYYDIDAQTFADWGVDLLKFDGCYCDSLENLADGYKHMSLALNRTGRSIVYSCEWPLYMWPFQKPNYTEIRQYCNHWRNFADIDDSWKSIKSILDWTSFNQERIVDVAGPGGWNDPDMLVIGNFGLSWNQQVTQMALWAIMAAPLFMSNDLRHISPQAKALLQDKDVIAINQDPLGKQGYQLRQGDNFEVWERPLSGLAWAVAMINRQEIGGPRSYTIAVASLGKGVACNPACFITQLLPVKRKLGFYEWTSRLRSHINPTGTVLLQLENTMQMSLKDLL
ALOX12 inhib – inhibitors of human 12-lipoxygenase (ALOX12). P18054. purified 12-hLO, xylenol orange hydroperoxide absorbance. Potency, µM (highest dose often 57.1 µM), for inactives: at the highest dose activity change, negative = inhibition, actives largely listed as inhibitors. 0.12% of 150,000 active; further: potency means the concentration at half of the fitted maximal effect; nearly all actives have a fitted effect of over 55% in size
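Purified human 12hLO (150 nM final) was preincubated with compounds for 15 min at room temperature in 25 mM Hepes pH 7.0, 0.01% Triton X-100, then reacted with 40 uM arachidonic acid for 30 min. Hydroperoxide was detected with ferrous iron/xylenol orange.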
HPGD block – HPGD (human) dehydrogenase inhibition; P15428; purified HPGD, NADH fluorescence kinetic, PGE2 substrate; Potency, µM, for the others: at the highest dose activity change, negative = inhibition, actives largely listed as inhibitors; 4.3% of 150,000 active; AID 894; active means well fitted inhibition curve with a large enough effect, not every such curve was filed as active; inconclusive means small, poorly fitted or top-dose-only effect, or another doubt; inactive means no such curve, though single readings can be large or run the other way; further: potency means the concentration at half of the fitted maximal effect
Target sequence (P15428 whole entry, looked up): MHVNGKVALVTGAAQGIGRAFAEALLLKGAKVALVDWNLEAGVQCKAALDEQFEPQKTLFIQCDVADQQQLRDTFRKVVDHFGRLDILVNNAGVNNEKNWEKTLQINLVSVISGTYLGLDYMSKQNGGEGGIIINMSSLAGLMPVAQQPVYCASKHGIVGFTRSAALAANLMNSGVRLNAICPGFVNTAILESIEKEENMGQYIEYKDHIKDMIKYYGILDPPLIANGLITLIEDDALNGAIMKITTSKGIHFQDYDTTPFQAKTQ
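20 nM HPGD preincubated 15 min at room temperature with compound in 50 mM Tris-HCl pH 8, 0.01% Tween 20. Started with 1 mM NAD+ and 30 uM prostaglandin E2; NADH fluorescence (360/450 nm) read 5 times over 30-s intervals, last minus first.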
PNC inhibitor – blocks assembly of the perinucleolar compartment. PC3M PTB-GFP, PNC prevalence imaging, 16 h; active compounds read low. activity change (PNC), negative = inhibition, % at 10 µM. 3.1% of 140,000 active;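 active means readout at or below -70, meaning at least 70% loss of cells showing the perinucleolar compartment, a nuclear body marking cancer cells; inconclusive means readout between -30 and a set limit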;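 further: plate controls were DMSO wells for no effect and camptothecin positive control wells for full effect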
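Compounds are pinned in duplicate onto adhered PC3M cells stably expressing GFP-tagged PTB and incubated 16 h at 37 C. Cells are then fixed, nuclei stained with Hoechst, and PNC-positive cells counted.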
aGal spleen mod – inhibitors or activators of human alpha-galactosidase in spleen homogenate. human spleen homogenate, 4MU-alpha-Gal fluorescence, 40 min. 0.008% of 240,000 active. P06280. Potency, µM (doses to about 80 µM), for inactives: top-dose activity change, negative = inhibition, hits mostly inhibitors;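 further: potency means the concentration at half of the fitted maximal effect; 0% = enzyme with vehicle and -100% = no enzyme basal signal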
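Fluorogenic readout (Ex 365/Em 440 nm) of 4-methylumbelliferone released from 1 mM 4-MU-alpha-galactoside by spleen homogenate, 40 min at 37C, pH 5.0. Data normalized to no-enzyme and enzyme controls; Hill-equation AC50 from compound titrations.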
ALDH1A1 block – ALDH1A1 (human) enzyme inhibition; P00352; Purified ALDH1A1, NADH fluorescence, propionaldehyde substrate; Potency, µM (titrated, usually from 75.3 µM), inactives show at the highest dose activity, negative = inhibition, most hits filed as inhibitors; 7.3% of 220,000 active; AID 1030; active means well fitted inhibition curve with a large enough effect, not every such curve was filed as active; inconclusive means small, poorly fitted or top-dose-only effect, or another doubt; inactive means no such curve, though single readings can be large or run the other way;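 further: potency means the concentration at half of the fitted maximal effect; plate controls were no enzyme wells and a reference inhibitor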
Active calls of the source: *; ? = inconclusive; nt = not tested or not shown; [ ] = remark or other dose. Unless noted, the call rests on the fitted dose curve; in most records, active means well fitted curve in the direction sought with a large enough effect; inconclusive means small, poorly fitted or top-dose-only effect, or another doubt; inactive means no such curve, though single readings can be large; an effect the other way counts as inactive or inconclusive. Unless noted, on the % scale 0 is the no-effect control and ±100 the full control effect.

SMILES	GLA inh pH 4.5	ALOX12 inhib	HPGD block	PNC inhibitor	aGal spleen mod	ALDH1A1 block
CCCCCc1cc(=O)oc2c(C(CCN(CC)CC)c3ccc(N(C)C)cc3)c(OC)cc(OC)c12 (stereo not drawn)	-6	nt	nt	nt	-5%	nt
COC(=O)/C=C/C(=O)Nc1ccc(O)c(Cl)c1	4	-2%	-13%	0	2%	13µM*
Brc1ccc(-c2nc(-c3ccccn3)no2)o1	6	-9%	-4%	38	10%	1%
CCn1c(SCC(=O)Nc2cc(C)on2)nnc1-c1c[nH]c2ccccc12	-4	nt	nt	nt	8%	28µM*
COc1ccc2c(C)cc(SCc3c(C)noc3C)nc2c1	-1	-3%	?	-111*	5%	?
Cc1ccccc1CNc1ccc(C(CC(N)=O)NC(=O)c2ccc(Br)cc2)cc1[N+](=O)[O-] (stereo not drawn)	-2	nt	nt	nt	-3%	nt
O=C(NC1CCCCC1)C(=S)NCc1ccccc1	-1	nt	nt	nt	0%	-14%
COc1cccc([C@@H]2Oc3ccc(Br)cc3C(=O)[C@H]2OC(=O)Nc2cc(OC)c(OC)c(OC)c2)c1	3	nt	-9%	nt	-7%	-2%
COc1ccc(OC)c(C2=Nn3c(nnc3-c3ccco3)SC2)c1	5	-4%	28µM*	38	-3%	-5%
O=C(O)c1ccc(CSc2nc3ccc(N4C(=O)C5C6C=CC(C6)C5C4=O)cc3s2)cc1 (stereo not drawn)	2	-1%	16µM*	27	-2%	28µM*
CC(C)C[C@H](NC(=O)[C@H](Cc1c[nH]c2ccccc12)NC(=O)[C@H](CCCCN)NC(=O)CNC(=O)[C@H](CC(C)C)NC(=O)[C@H](CO)NC(=O)[C@@H](N)Cc1cnc[nH]1)C(=O)NCC(=O)N[C@@H](Cc1cnc[nH]1)C(=O)N1CCC[C@H]1C(=O)N[C@@H](CC(=O)O)C(=O)N[C@@H](CCCCN)C(=O)N[C@@H](Cc1ccccc1)C(=O)O	nt	nt	nt	nt	11%	nt
O=C(NNC(=O)C1CC2CCC1C2)c1sc2ccccc2c1Cl (stereo not drawn)	3	-5%	-10%	-17	-5%	25µM*
CCNc1nc(SC(C)C(=O)OC)nc(N(C)C)n1 (stereo not drawn)	-1	nt	nt	nt	1%	7%
COc1cccc(CN2CCNC(=O)C2CC(=O)NCCOc2cccnc2)c1 (stereo not drawn)	-10	nt	nt	nt	13%	-14%
O=C(Nc1cccc(C(=O)N2CCCCCC2)c1)c1ccco1	-3	3%	25µM*	48	-6%	4%
CCOC(=O)c1sc(NC(=O)CN(CC(C)C)CC(C)C)c(C(=O)OCC)c1C	-5	1%	?	-110*	-3%	22µM*
CC(=O)C(Sc1nnnn1-c1ccccc1)C(C)=O	-3	nt	nt	nt	5%	?
CC(OC(=O)CCc1nc2ccccc2c(=O)[nH]1)C(=O)c1ccc(Br)cc1 (stereo not drawn)	-7	-4%	-16%	?	5%	-6%
COc1cccc(-c2nccc(NCc3ccccc3OC)n2)c1	nt	nt	nt	nt	-2%	-12%
COc1cccc(/C=C2\N=C(C3CCCCC3)OC2=O)c1OC	0[21.1 µM]	nt	nt	nt	-2%	?
CS(=O)(=O)N1CCN(c2ccccc2NC(=O)c2ccc(Br)o2)CC1	0	-3%	-7%	-25	-10%	3.2µM*
COc1cccc(NC(=O)CN(C)C(=O)COc2ccc3ccccc3c2)c1	-4	-2%	nt	0	9%	8%
N#Cc1c(-c2cccs2)nc(SCC(=O)c2cccs2)[nH]c1=O	-5	-3%	16µM*	11	2%	-2%
COc1ccc(NC(=O)CC2CCCC2)cc1S(=O)(=O)N1CCCCC1	-3	11%	-2%	-17	8%	4%
CCOC(=O)N1CCN(C(=O)COc2cccc3c2CCN(Cc2cccc(C)c2)C3=O)CC1	-6	-7%	-9%	-10	5%	3%
SMILES	GLA inh pH 4.5	ALOX12 inhib	HPGD block	PNC inhibitor	aGal spleen mod	ALDH1A1 block
CCCC(=O)Nc1ccc(NC(=O)c2ccccc2Cl)nc1	-4	-1%	-2%	-84*	1%	-2%
CCc1cc2c(nc1CC)CCN(CC/C(C)=N/OC[C@@H](O)COCc1ccco1)C2	nt	nt	nt	nt	-7%[17.5 µM]	16%[13.5 µM]
O=S(=O)(O)c1ccc(NN(c2c(O)ccc3ccccc23)S(=O)(=O)O)cc1	nt	-1%[11.4 µM]	-15%	nt	nt	8%[13.5 µM]
Cc1nc(SCc2cccc(F)c2)c2oc3ccccc3c2n1	-8	nt	nt	nt	3%	nt
Cn1c(-c2ccc3c(c2)OCO3)cnc1NC(=O)CCC(=O)NCCc1ccccc1	4	-1%	-21%	-13	3%	1%
O=C(CCc1ccc(S(=O)(=O)N2CCOCC2)cc1)OCc1nc2ccccc2s1	6	-12%	-11%	-4	5%	7.9µM*
CC(=O)c1cc2c(cc1NC(=O)CCn1cccc1)OCO2	-10	-3%	-19%	1	-2%	32µM*
C[C@@]12CC[C@@H]3[C@H](CCC4=CC(=O)CC[C@]43C)[C@@H]1CC[C@@H]2C(=O)COS(=O)(=O)c1ccc(Br)cc1	nt	-10%[11.4 µM]	-14%	nt	nt	3.5µM*
CC[C@@]12CCCN3CCc4c(n(c5ccccc45)[C@](O)(C(=O)OC)C1)C32 (stereo partly drawn)	-6	1%	-5%	nt	1%	-6%
O=C(O)c1ccccc1N/N=C\c1ccnc2ccccc12	-7	2%	13µM*	78	12%	?
Cc1cc(C(=O)c2ccc(Cl)cc2)c(NC(=O)CCl)s1	1	2%	-8%	33	3%	0.89µM*
Cc1ccc(S(=O)(=O)NN=C2C3CC4CC(C3)CC2C4)cc1[N+](=O)[O-]	5	1%	-17%	16	-2%	18µM*
CCC/C=C1\CCCOC(C(=O)NCc2ccccc2)(C(F)(F)F)C1 (stereo not drawn)	nt	nt	nt	nt	6%	nt
COc1ccc(C(=O)NC(=S)Nc2ccc([N+](=O)[O-])cc2C)cc1OC	-5	-1%	-12%	33	-1%	14µM*
S=C(Nc1ccccc1Oc1ccccc1)NC1CCCC1	-3	nt	nt	nt	-6%	-17%
O=C(CCN1C(=O)c2ccccc2C1=O)NC(=S)Nc1ccccc1Cl	4	-14%	-22%	-17	-2%	22µM*
O=C(Cn1c(=O)oc2cc(S(=O)(=O)N3CCCC3)ccc21)N1CCc2ccccc2C1	-3	2%	-9%	5	17%	11µM*
O=C(c1ccco1)N(CCC(c1ccccc1)c1ccco1)Cc1ccccc1 (stereo not drawn)	-3	-3%	-20%	-20	-6%	8.9µM*
Cc1cc(Oc2ccc(OCC(N)=O)nn2)nc(Cl)n1	26	nt	nt	nt	-3%	2%
Cc1ccc(NC(=O)CSC2=C(C#N)C(c3ccco3)CC(=O)N2)cc1 (stereo not drawn)	0	-1%	-6%	-20	1%	14µM*

Source: PubChem (National Center for Advancing Translational Sciences (NCATS))
